The panel holds about 79,000 compounds, 15% with a hit somewhere; the sample as a whole holds those more often. The source made the active and inactive calls. Cut-off read from the data, not from the text of the source: active = growth inhibition above about 70%; inactive = the rest.
Tests used:
[1] = NCI Yeast Anticancer Drug Screen. Data for the rad52 strain (AID 147);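 note: 0% = growth of vehicle-treated control cultures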; conditions: S. cerevisiae rad52 mutant growth inhibition, hits give high values
Outline: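 Compounds are applied to a genetically defined yeast strain lacking normal DNA damage repair, and inhibition of growth is expressed relative to cultures given vehicle only.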

[2] = NCI Yeast Anticancer Drug Screen. Data for the wt1 strain (AID 149);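 note: 0% = growth of vehicle-treated wt1 cultures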; conditions: S. cerevisiae wt1 strain (SPY 50644) growth inhibition, hits give high values
Outline: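 The wt1 strain was treated with compounds, and growth was compared with vehicle-treated cultures to give inhibition.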

[3] = NCI Yeast Anticancer Drug Screen. Data for the rad50EPP+ strain (AID 151);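 note: 0% = growth of vehicle-treated control cultures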; conditions: S. cerevisiae rad50 mutant strain, hits give high values
Outline: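 Compounds were applied to the rad50EPP+ yeast strain, which bears a defined DNA repair alteration, and growth inhibition was determined relative to vehicle-treated cultures.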

[4] = NCI Yeast Anticancer Drug Screen. Data for the mgt1 strain (AID 153); conditions: S. cerevisiae mgt1 mutant growth inhibition, hits give high values
Outline: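 Strain: mgt1 yeast, one of a set carrying defined DNA damage repair or cell cycle control alterations. Compound-treated growth compared with vehicle.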

[5] = NCI Yeast Anticancer Drug Screen. Data for the rad50 strain (AID 155);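 note: 0% = growth of vehicle-only cultures of the same strain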; conditions: S. cerevisiae rad50 strain growth inhibition, hits give high values
Outline: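 Cells are treated with compound, grown, and their growth is then scored against vehicle-only cultures of the same repair-deficient yeast strain.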

[6] = NCI Yeast Anticancer Drug Screen. Data for the mec2-1 strain (AID 157); conditions: S. cerevisiae mec2-1 strain, hits give high values
Outline: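 Strain: mec2-1 (DNA repair/cell cycle alteration). Compound exposure, then growth measured; inhibition expressed relative to vehicle.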

[7] = NCI Yeast Anticancer Drug Screen. Data for the sgs1 mgt1 strain (AID 161);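 note: 0% = growth of cultures given vehicle only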; conditions: S. cerevisiae sgs1 mgt1 strain, hits give high values
Outline: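 Inhibition of yeast growth, normalised to vehicle-treated controls, is reported for a strain bearing genetic alterations in DNA damage repair.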

[8] = NCI Yeast Anticancer Drug Screen. Data for the CLN2oe strain (AID 163);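 note: 0% = growth of vehicle-only control cultures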; conditions: S. cerevisiae CLN2oe strain, hits give high values
Outline: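 Growth of a genetically modified yeast strain is measured after compound exposure and compared with cultures given vehicle alone.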

[9] = NCI Yeast Anticancer Drug Screen. Data for the cln2 rad14 strain (AID 165);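 note: 0% = growth equal to vehicle treated cultures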; conditions: S. cerevisiae cln2 rad14 strain, hits give high values
Outline: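 Compounds are applied to the cln2 rad14 yeast strain, and growth is then compared with that of vehicle-treated cultures to give inhibition.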

[10] = NCI Yeast Anticancer Drug Screen. Data for the bub3 strain (AID 167); conditions: S. cerevisiae bub3 mutant strain, hits give high values
Outline: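 Part of a panel of yeast mutants defective in DNA damage repair or cell cycle regulation. Each strain is grown with compound, and inhibition is calculated relative to solvent-treated cultures.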

[11] = NCI Yeast Anticancer Drug Screen. Data for the wt2 strain (AID 169);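 note: 0% = growth of vehicle-treated yeast cultures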; conditions: S. cerevisiae wt2 strain growth inhibition, hits give high values
Outline: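 This strain belongs to a panel of yeast strains with defined genetic alterations in DNA damage repair or cell cycle control. Compounds are applied, and growth inhibition is measured against vehicle-treated cultures.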

[12] = NCI Yeast Anticancer Drug Screen. Data for the mlh1 strain (AID 171);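 note: 0% = growth of vehicle-treated control cultures of the same strain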; conditions: S. cerevisiae mlh1 strain growth inhibition, hits give high values
Outline: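 Growth of the mutant yeast strain after compound exposure, expressed as inhibition relative to vehicle-only controls.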

[13] = NCI Yeast Anticancer Drug Screen. Data for the sgs1 strain (AID 173);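 note: 0% = growth of vehicle-only control cultures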; conditions: S. cerevisiae sgs1 mutant, hits give high values
Outline: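 Growth of a yeast strain bearing a defined genetic alteration is measured after compound treatment. Inhibition is expressed relative to vehicle-only controls.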

[14] = NCI Yeast Anticancer Drug Screen. Data for the mlh1 rad18 strain (AID 175); conditions: S. cerevisiae mlh1 rad18 strain growth inhibition, hits give high values
Outline: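 Read-out is yeast growth inhibition, calculated against vehicle-only controls. The compound was applied to a strain engineered with DNA damage repair alterations.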

[15] = NCI Yeast Anticancer Drug Screen. Data for the rad14 strain (AID 159);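 note: 0% = growth of vehicle-treated control cultures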; conditions: S. cerevisiae rad14 strain growth inhibition, hits give high values
Outline: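 Readout: yeast growth inhibition, referenced to vehicle-only cultures. Strain bears a defined alteration in DNA damage repair.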

[16] = NCI Yeast Anticancer Drug Screen. Data for the rad18 strain (AID 177); conditions: S. cerevisiae rad18 mutant growth inhibition, hits give high values
Outline: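 Growth of the mutant yeast strain after compound exposure, normalised to vehicle-only cultures.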

[17] = at 5.0 µM (retest, dose inferred, filed as 0.5)
[18] = at 50.0 µM (retest, dose inferred, filed as 5.0)

Measured: growth inhibition

Oc1ccc2c(c1)C(O)CCCC2 (stereo unspecified)
inactive: [1]; at 1.2 µM 5% | [1]; at 3.7 µM 9% | [1]; at 11.0 µM 25% | [1]; at 33.0 µM 38% | [2]; at 1.2 µM -3% | [2]; at 3.7 µM -7% | [2]; at 11.0 µM -4% | [2]; at 33.0 µM -1% | [2]; at 100.0 µM 18% | [3]; at 1.2 µM 10% | [3]; at 3.7 µM 25% | [3]; at 11.0 µM 40% | [3]; at 33.0 µM 53% | [4]; at 1.2 µM -2% | [4]; at 3.7 µM 1% | [4]; at 11.0 µM 4% | [4]; at 33.0 µM 17% | [5]; at 1.2 µM 4% | [5]; at 3.7 µM 16% | [5]; [17] 31% | [5]; at 11.0 µM 28% | [5]; at 33.0 µM 46% | [6]; at 1.2 µM -3% | [6]; at 3.7 µM -1% | [6]; [17] 6% | [6]; at 11.0 µM 2% | [6]; at 33.0 µM 7% | [6]; at 50.0 µM 58.6% | [6]; at 100.0 µM 46% | [7]; [17] 65% | [7]; at 50.0 µM 34.1% | [8]; at 1.2 µM -4% | [8]; at 3.7 µM -6% | [8]; at 11.0 µM -3% | [8]; at 33.0 µM 7% | [8]; at 100.0 µM 42% | [9]; [17] 0% | [9]; [18] 36% | [9]; at 50.0 µM 35.4% | [10]; at 1.2 µM -9% | [10]; at 3.7 µM -8% | [10]; [17] 30% | [10]; at 11.0 µM -9% | [10]; at 33.0 µM -2% | [10]; at 50.0 µM 66.2% | [10]; at 100.0 µM 35% | [11]; at 1.2 µM -5% | [11]; at 3.7 µM -4% | [11]; at 11.0 µM 25% | [11]; at 33.0 µM 4% | [11]; at 100.0 µM 69% | [12]; at 1.2 µM 2% | [12]; at 3.7 µM 10% | [12]; at 11.0 µM 15% | [12]; at 33.0 µM 29% | [13]; at 1.2 µM 5% | [13]; at 3.7 µM 19% | [13]; at 11.0 µM 24% | [13]; at 33.0 µM 43%
active: [1]; at 100.0 µM 86% | [3]; at 100.0 µM 71% | [4]; at 100.0 µM 71% | [5]; [18] 97% | [5]; at 50.0 µM 77.8% | [5]; at 100.0 µM 91% | [6]; [18] 82% | [7]; [18] 98% | [10]; [18] 96% | [12]; at 100.0 µM 90% | [13]; at 100.0 µM 93% | [14]; [17] 87% | [14]; [18] 99% | [14]; at 50.0 µM 86.8%

O=C1C(=O)c2ccccc2C(O)=C1C(C1=C(O)c2ccccc2C(=O)C1=O)c1ccc(Cl)cc1
inactive: [1]; at 1.2 µM 9% | [1]; at 3.7 µM 26% | [1]; at 11.0 µM 62% | [1]; at 33.0 µM 60% | [1]; at 100.0 µM 48% | [2]; at 1.2 µM 4% | [2]; at 3.7 µM 8% | [2]; at 11.0 µM 31% | [2]; at 33.0 µM 32% | [2]; at 100.0 µM 29% | [3]; at 1.2 µM 7% | [3]; at 3.7 µM 28% | [3]; at 11.0 µM 51% | [3]; at 33.0 µM 48% | [3]; at 100.0 µM 30% | [5]; at 1.2 µM 11% | [5]; at 3.7 µM 18% | [5]; [17] -7% | [5]; at 11.0 µM 51% | [5]; at 33.0 µM 41% | [5]; at 100.0 µM 31% | [6]; at 1.2 µM 10% | [6]; at 3.7 µM 18% | [6]; [17] -5% | [6]; at 11.0 µM 60% | [6]; at 33.0 µM 63% | [6]; [18] -6% | [6]; at 100.0 µM 65% | [15]; at 1.2 µM 5% | [15]; at 3.7 µM -6% | [15]; at 11.0 µM 28% | [15]; at 33.0 µM 32% | [15]; at 100.0 µM 15% | [7]; [17] -2% | [7]; [18] 21% | [7]; at 50.0 µM 60.1% | [8]; at 1.2 µM 3% | [8]; at 3.7 µM 12% | [8]; at 11.0 µM 60% | [8]; at 33.0 µM 66% | [8]; at 100.0 µM 63% | [9]; [17] 0% | [9]; [18] 3% | [9]; at 50.0 µM 42.4% | [10]; at 1.2 µM -1% | [10]; at 3.7 µM 5% | [10]; [17] -3% | [10]; at 11.0 µM 55% | [10]; at 33.0 µM 66% | [10]; [18] 34% | [10]; at 100.0 µM 50% | [11]; at 1.2 µM 4% | [11]; at 3.7 µM 15% | [11]; at 11.0 µM 50% | [11]; at 33.0 µM 54% | [11]; at 100.0 µM 46% | [12]; at 1.2 µM 6% | [12]; at 3.7 µM 13% | [12]; at 11.0 µM 58% | [12]; at 33.0 µM 62% | [12]; at 100.0 µM 56% | [13]; at 1.2 µM 16% | [13]; at 3.7 µM 39% | [13]; at 100.0 µM 63% | [14]; [17] -5% | [14]; [18] 42% | [16]; at 1.2 µM 23% | [16]; at 3.7 µM 38% | [16]; at 33.0 µM 64% | [16]; at 100.0 µM 49%
active: [5]; [18] 73% | [5]; at 50.0 µM 92.5% | [6]; at 50.0 µM 72.2% | [10]; at 50.0 µM 80% | [13]; at 11.0 µM 74% | [13]; at 33.0 µM 72% | [14]; at 50.0 µM 86.2% | [16]; at 11.0 µM 70%

— PubChem BioAssay (NCI)
